The source of these data is the supplement of paper PMC10037445.

Structures are written as SMILES. The full ranking holds about 2,900 compounds; the median of “NF-kB SEAP reporter activity, fold change vs agonist alone” is about 0.99, and the highest 2% start at about 2.6. This is one part of a sample in which the highest values are shown more often than they occur.

For assay [1], the system named is RAW-Dual. Description: NF-kB SEAP reporter activity, fold change vs agonist alone; higher = enhanced NF-kB activity. As to conditions: library stock concentration (final ~1000-fold dilution): 10 mM, cytotoxicity flag (confluency mask): not cytotoxic. An outline of the steps:
(§1)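 RAW-Dual macrophages (50,000 cells/well in DMEM, 384-well plates) received 50 nL of library stock by pin tool, then a PRR agonist 1 h later, and were kept at 37 °C, 5% CO2. After 20 hours, supernatant was read for IRF by QuantiLuc luminescence and for NF-κB by QuantiBlue absorbance at 620 nm. Reporter activity is fold change over agonist-alone wells. Cytotoxic wells had IncuCyte confluency below 70% of agonist controls in both mask sets.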

In assay [2] the test system is RAW-Dual. Description: NF-kB SEAP reporter activity, fold change vs agonist alone; cytotoxicity flag (confluency mask): not cytotoxic; higher = enhanced NF-kB activity. The essentials:
as §1

[3] abbreviates: agonist: ODN 1826 (TLR9) 0.5 ug/mL.
Where [4] appears, read: agonist: Pam2CSK4 (TLR2/6) 0.1 ug/mL.
Setting [5] is: agonist: Pam3CSK4 (TLR2/1) 0.1 ug/mL.

For `CNC(C)C(=O)NC1CN(C(=O)CC(C)C)CCC2CCC(C(=O)NC(c3ccccc3)c3ccccc3)N2C1=O` (configuration not stated), the “NF-kB SEAP reporter activity” value was 0.948 in the assay on RAW-Dual [1] (agonist: Imiquimod (TLR7) […]) and 0.82 in the assay with RAW-Dual [1] (agonist: MPLA (TLR4) […]).

In the case of `CNC(C)C(=O)NC1CN(C(=O)CC(C)C)CCC2CCC(C(=O)NC(c3ccccc3)c3ccccc3)N2C1=O` (configuration not stated) (library stock concentration (final ~1000-fold dilution): 10 mM), the “NF-kB SEAP reporter activity” value in the assay with RAW-Dual [2] (agonist: LPS (TLR4) 0.1 ug/mL) is 0.854; with RAW-Dual [2] (setting [3]) it was 1.1; in the assay on RAW-Dual [2] (setting [4]), 0.925; in the assay with RAW-Dual [2] (setting [5]), 1.08.

As for `Oc1cccc(-c2nc(N3CCOCC3)c3oc4ncccc4c3n2)c1`, the “NF-kB SEAP reporter activity” value with RAW-Dual [1] (agonist: Imiquimod (TLR7) […]) worked out at 2.46; with RAW-Dual [1] (agonist: MPLA (TLR4) […]), 2.44.

With `CC1(C)OCCn2c1nc1c(N3CCOCC3)nc(-c3cnc(N)nc3)nc12`, the “NF-kB SEAP reporter activity” value is 1.02 in the assay with RAW-Dual [1] (agonist: Imiquimod (TLR7) […]) and 1.07 with RAW-Dual [1] (agonist: MPLA (TLR4) […]).

`CCn1c(-c2nonc2N)nc2cnc(Oc3cccc(NC(=O)c4ccc(OCCN5CCOCC5)cc4)c3)cc21.Cl` (library stock concentration (final ~1000-fold dilution): 10 mM): the “NF-kB SEAP reporter activity” value in the assay on RAW-Dual [2] (agonist: LPS (TLR4) 0.1 ug/mL) is 1.31; in the assay with RAW-Dual [2] (setting [3]), 0.288; in the assay with RAW-Dual [2] (setting [4]) it was 1.12; in the assay on RAW-Dual [2] (setting [5]) it was 1.56.

Consider `CC1(C)OCCn2c1nc1c(N3CCOCC3)nc(-c3cnc(N)nc3)nc12` (library stock concentration (final ~1000-fold dilution): 10 mM), for which the “NF-kB SEAP reporter activity” value with RAW-Dual [2] (agonist: LPS (TLR4) 0.1 ug/mL) turned out to be 1.42; in the assay on RAW-Dual [2] (setting [3]), 0.768; in the assay with RAW-Dual [2] (setting [4]) it was 0.464; with RAW-Dual [2] (setting [5]), 0.544.

With `N#Cc1cccc(-c2c[nH]c3ncnc(N4CCOCC4)c23)c1`, the “NF-kB SEAP reporter activity” value came out at 1.01 in the assay on RAW-Dual [1] (agonist: Imiquimod (TLR7) […]) and 0.873 in the assay with RAW-Dual [1] (agonist: MPLA (TLR4) […]).

`Nc1ccc(-c2cccc(C(=O)Nc3cnc4nc(N5CCOCC5)oc4c3)n2)cn1` (library stock concentration (final ~1000-fold dilution): 10 mM): the “NF-kB SEAP reporter activity” value was found to be 1.43 with RAW-Dual [2] (agonist: LPS (TLR4) 0.1 ug/mL), 1.01 in the assay with RAW-Dual [2] (setting [3]), 0.911 in the assay on RAW-Dual [2] (setting [4]) and 1.33 in the assay on RAW-Dual [2] (setting [5]).

Turning to `Nc1ccc(C(=O)Nc2cccc(-c3nc(N4CCOCC4)c4oc5ncccc5c4n3)c2)cn1` (library stock concentration (final ~1000-fold dilution): 10 mM), the “NF-kB SEAP reporter activity” value was 2.62 in the assay on RAW-Dual [2] (agonist: LPS (TLR4) 0.1 ug/mL), 0.304 in the assay on RAW-Dual [2] (setting [3]), 0.638 in the assay on RAW-Dual [2] (setting [4]) and 0.805 with RAW-Dual [2] (setting [5]).

For `CCn1c(-c2nonc2N)nc2cnc(Oc3cccc(NC(=O)c4ccc(OCCN5CCOCC5)cc4)c3)cc21.Cl`, the “NF-kB SEAP reporter activity” value in the assay on RAW-Dual [1] (agonist: Imiquimod (TLR7) […]) came to 1.48; with RAW-Dual [1] (agonist: MPLA (TLR4) […]) it was 1.41.

As to `N#Cc1cccc(-c2c[nH]c3ncnc(N4CCOCC4)c23)c1` (library stock concentration (final ~1000-fold dilution): 10 mM), the “NF-kB SEAP reporter activity” value in the assay on RAW-Dual [2] (agonist: LPS (TLR4) 0.1 ug/mL) is 0.963; in the assay on RAW-Dual [2] (setting [3]) it was 0.792; in the assay with RAW-Dual [2] (setting [4]), 0.588; with RAW-Dual [2] (setting [5]) it was 0.962.

Take `Nc1ccc(C(=O)Nc2cccc(-c3nc(N4CCOCC4)c4oc5ncccc5c4n3)c2)cn1`: the “NF-kB SEAP reporter activity” value was found to be 1.77 in the assay on RAW-Dual [1] (agonist: Imiquimod (TLR7) […]) and 2.3 with RAW-Dual [1] (agonist: MPLA (TLR4) […]).

For `Oc1cccc(-c2nc(N3CCOCC3)c3oc4ncccc4c3n2)c1` (library stock concentration (final ~1000-fold dilution): 10 mM), the “NF-kB SEAP reporter activity” value came out at 4.71 with RAW-Dual [2] (agonist: LPS (TLR4) 0.1 ug/mL), 0.369 in the assay with RAW-Dual [2] (setting [3]), 0.849 in the assay with RAW-Dual [2] (setting [4]) and 1.34 in the assay with RAW-Dual [2] (setting [5]).

Turning to `Nc1ccc(-c2cccc(C(=O)Nc3cnc4nc(N5CCOCC5)oc4c3)n2)cn1`, the “NF-kB SEAP reporter activity” value in the assay with RAW-Dual [1] (agonist: Imiquimod (TLR7) […]) worked out at 1.04; in the assay with RAW-Dual [1] (agonist: MPLA (TLR4) […]), 1.08.
